NPR1 antag: human Npr1 receptor antagonism | HEK293 hNpr1 GloSensor cGMP, ANP-stimulated luminescence | 76,000 tested, 1.6% active | Potency, µM (series often up to 46.3 µM), most hits filed as inhibitors | P16066; calls by dose curve; also: nearly all actives have a fitted effect of over 60% in size
Target sequence (P16066 whole entry, looked up): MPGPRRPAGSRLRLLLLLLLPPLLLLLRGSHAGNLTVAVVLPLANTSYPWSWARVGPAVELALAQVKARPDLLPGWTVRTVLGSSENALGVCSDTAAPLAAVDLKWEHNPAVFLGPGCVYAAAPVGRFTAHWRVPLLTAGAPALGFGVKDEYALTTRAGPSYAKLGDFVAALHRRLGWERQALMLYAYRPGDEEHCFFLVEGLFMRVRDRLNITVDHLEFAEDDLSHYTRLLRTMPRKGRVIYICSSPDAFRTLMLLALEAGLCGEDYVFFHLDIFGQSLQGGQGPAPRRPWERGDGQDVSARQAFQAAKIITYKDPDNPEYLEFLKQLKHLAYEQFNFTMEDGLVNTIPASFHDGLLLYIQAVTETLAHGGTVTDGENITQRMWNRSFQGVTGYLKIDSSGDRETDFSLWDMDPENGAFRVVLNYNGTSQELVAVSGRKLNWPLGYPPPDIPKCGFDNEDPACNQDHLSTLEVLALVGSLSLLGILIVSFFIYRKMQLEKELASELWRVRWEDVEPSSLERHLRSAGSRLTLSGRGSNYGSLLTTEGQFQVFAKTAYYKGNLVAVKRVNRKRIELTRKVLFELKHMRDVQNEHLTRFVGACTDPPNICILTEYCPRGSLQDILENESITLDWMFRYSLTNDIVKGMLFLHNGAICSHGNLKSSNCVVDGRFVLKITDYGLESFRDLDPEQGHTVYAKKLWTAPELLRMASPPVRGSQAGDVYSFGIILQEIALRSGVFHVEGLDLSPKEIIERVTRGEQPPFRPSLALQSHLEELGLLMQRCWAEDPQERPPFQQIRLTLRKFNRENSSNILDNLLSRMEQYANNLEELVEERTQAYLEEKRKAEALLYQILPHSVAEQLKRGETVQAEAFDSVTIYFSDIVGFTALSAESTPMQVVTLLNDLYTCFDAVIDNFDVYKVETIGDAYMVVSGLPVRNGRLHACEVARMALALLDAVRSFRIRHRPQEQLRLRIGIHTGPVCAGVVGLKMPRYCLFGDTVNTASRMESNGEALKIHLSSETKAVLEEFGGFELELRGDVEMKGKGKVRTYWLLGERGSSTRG
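HEK293 cells stably expressing human Npr1 and cGMP GloSensor pGS-40F, loaded 2 h with 2% GloSensor reagent, given compound 30 min at room temperature. Luminescence read before and 20 min after 0.1 nM hNppA.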
NIH3T3 tox: NIH 3T3 cell cytotoxicity; NIH 3T3 viability, CellTiter-Glo ATP luminescence, 48-72 h; Potency, µM (top dose mostly 96.7 µM), hits mostly inhibitors; 94,000 tested, 4.3% active; also: nearly all actives have a fitted effect of over 55% in size
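ATP-dependent luminescence (CellTiter-Glo) served as the viability signal for NIH 3T3 cells treated with compound for 48 or 72 hr at 37 °C.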
HEK cytotox: HEK 293 cell cytotoxicity; HEK 293 viability, ATP luminescence (CellTiter-Glo), 48-72 h; Potency, µM (top dose mostly 115 µM), hits mostly inhibitors; 94,000 tested, 6.6% active; AID 1345083; also: nearly all actives have a fitted effect of over 60% in size
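Luminescence from cellular ATP, measured with CellTiter-Glo, indicates HEK 293 viability. Cells plated at 250 cells/well are treated with compound for 48 or 72 hr at 37 degree Celsius before reagent addition.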
Luciferase inh: blocks purified firefly luciferase enzyme activity. P08659. purified P. pyralis luciferase, luminescence, biochemical. Potency, µM (doses to about 115 µM), usual class: inhibitors. 76,000 tested, 2.5% active; also: nearly all actives have a fitted effect of over 65% in size
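Inhibitors were tested against purified firefly luciferase in a biochemical, low-substrate format (both substrates at 10uM) and luminescence measured with a CCD imager.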
Hits are given with their value; 0 = inactive; ? = inconclusive; - = no result shown; ! = not confirmed by another sample. Shown are actives, neighbours in structure and some others; about 11% of the full set was active somewhere. Unless noted, calls follow the shape of the dose curve; as a rule, active = well fitted curve in the direction sought with a large enough effect; inconclusive = small, poorly fitted or top-dose-only effect, or another doubt; inactive = no such curve, though single readings can be large; an effect the other way counts as inactive or inconclusive.

SMILES	NPR1 antag	NIH3T3 tox	HEK cytotox	Luciferase inh
CC(C)CCN1CCCC2(COc3ccccc3C(=O)N2)C1 (stereo not drawn)	0	?	?	0
Cc1nn(-c2ccccc2)c(C)c1[C@@H]1C=C[C@@H](NC(=O)c2ccc(N(C)C)cc2)C1	?	?	71µM	?
C=C(C)CN(C)C(=O)c1cc(CN2CCC(Cc3ccccc3)CC2)on1	0	0	89.1µM	0
NC(=O)Cc1c[nH]c2ncc(-c3cccc(F)c3)cc12	0	89µM	0	0
O=C(Cc1ccc(Cl)cc1)Nc1cccc(-c2nnc3n2CCCC3)c1	0	?	50µM	0
CCCN1C(=O)CCc2cc(NC(=O)c3ccc(C)s3)ccc21	0	?	35µM	?
O=C(CCC1CCCN(Cc2nc3c(s2)CCCC3)C1)Nc1ccccc1F (stereo not drawn)	0	?	?	0
CCn1cc(CN2CCCCCCNC(=O)[C@@H]3CCC[C@@H]32)c(C)n1	0	?	0	0
Cc1ccc(Nc2ccnc(N3CCN(C(=O)c4ccccc4C)CC3)n2)cc1	-	35.5µM	39.8µM	-
COCCC(=O)NCC12CCCC=C1N(CC1CC1)C(=O)CC2 (stereo not drawn)	-	?	0	-
COc1cccc(CC(=O)NCc2nnc3c(-c4nc(C(C)C)no4)cccn23)c1	0	0	0	0
Cn1c(CNC(=O)C2Cn3cccc3C(=O)N2Cc2ccccc2)nc2ccccc21 (stereo not drawn)	0	32µM	?	0
O=S(=O)(c1cccs1)N1CCCCC1c1nc(CCOCC2CC2)no1 (stereo not drawn)	0	0	?	0
O=C(NCCc1ccc(F)cc1)C1CCCN1C(=O)c1cccc(-c2ccccn2)c1 (stereo not drawn)	-	0	0	-
Cc1ccc([S+](=O)([O-])N2CCC(N3C(=O)c4c(c(C)nn4-c4ccccc4)C3C)CC2)cc1 (stereo not drawn)	-	0	0	-
OCCC1CN(Cc2cccn2-c2nccs2)CCN1Cc1ccc(F)c(F)c1 (stereo not drawn)	0	0	?	0
c1csc(-c2nc3ccncc3[nH]2)c1	0	100µM!	?	?
Cc1nn2c(c1-c1ccccc1OCc1ccccc1)N(C(=O)c1cccnc1)CCC2	0	?	0	0
O=C(Nc1cccc(C(F)(F)F)c1)c1nc2c(o1)CCN(Cc1ccc(F)cc1)CC2	0	28µM	28µM	0
O=C(NCc1ccc(Cl)cc1)c1c[nH]c2ncccc12	0	?	?	28µM
Cc1noc(C)c1-c1cc2cc(C(C)C)oc2c(NCCN(C)C)n1	0	45µM	71µM	0
C=CCn1cc2c3c(cccc31)[C@H](CC(C)C)N[C@H](C(=O)NCc1ccc(OC)cc1)C2	0	0	0	0
COc1ccc(C(=O)Nc2ccc3n(c2=O)C[C@H]2C[C@@H]3CN(S(=O)(=O)c3ccc(OC)cc3)C2)cc1	0	0	?	8.91µM
CN(CC1CCOCC1)S(=O)(=O)c1ccccc1Br	0	0	?	0
CC(C)Oc1cc(-c2ccc(C(C)N3CCOCC3)cc2)nc(N)n1 (stereo not drawn)	0	?	?	35µM
SMILES	NPR1 antag	NIH3T3 tox	HEK cytotox	Luciferase inh
CN1CCOc2c(C(=O)NCCc3cnc[nH]3)cc(-c3ccccc3)cc21	0	79µM	?	0
O=C(c1ccncc1)N1CCC2(CC1)N=C(c1ccc(Cl)cc1)NO2	0	0	?	0
CC1=C(C(=O)OC(C)C)C(c2ccc(C)cc2)N2C(CC(=O)N3CCCCC3)=CSC2=N1 (stereo not drawn)	0	?	?	0
COc1ccc(-c2noc(-c3cccn3CC(=O)Nc3ccc(C)cc3)n2)cc1F	0	0	0	0
Fc1ccc(Cc2nc3nccc(-c4ccc5c(c4)OCCCO5)n3n2)cc1	0	?	45µM	?
CC(C)CCN1CCC2(COc3ccccc3C(=O)N2)C1 (stereo not drawn)	0	100µM	?	0
CC(C)CNC(=O)N1CCC(Cc2noc(C3CCOCC3)n2)C1 (stereo not drawn)	-	0	0	-
O=C(Nc1ccc(F)cc1)c1ccc2c(c1)OCCN(C1CCC1)C2	0	?	?	44.7µM
CCn1nccc1C(=O)N1CCC(c2nc(C3CCOCC3)no2)CC1	0	0	0	0
COCCCNC(=O)c1nc2sccn2c1-c1ccncc1	-	0	0	-
O=C(c1ccccc1)N1CCC2(C1)C(=O)N(CCc1ccccc1)c1ccccc12 (stereo not drawn)	0	?	35.5µM!	0
CCN1C(=O)C2(CCN(S(=O)(=O)c3ccc(F)c(C)c3)CC2)c2ccccc21	0	0	?	0
COc1ccccc1-n1c(=O)c(C(=O)N2CCCC2)nc2cccnc21	-	0	0	-
O=C(NCc1cccnc1)c1ccc2nnc(-c3ccoc3)n2c1	-	0	0	-
COc1ccc(CN2CC3(COCC2=O)CN(c2ccc(C(F)(F)F)cn2)C3)cc1F	0	?	?	0
CC(NC(=O)Cc1ccc(N(Cc2ccc(F)cc2)C(=O)c2ccco2)cc1)c1ccccc1 (stereo not drawn)	0	?	?	0
COCC(=O)N[C@H]1CO[C@H]2[C@@H]1OC[C@@H]2Nc1nccc(-c2cccc(F)c2)n1	0	?	100µM	0
COc1ccccc1-c1ccc(CN2CCCCC2C(=O)NCc2ccccc2F)cc1 (stereo not drawn)	-	?	39.8µM	-
O=C1N(Cc2ccc(F)cc2)C[C@H]2CN(Cc3cnc4ccccc4c3)CCN12	?	71µM	?	0
OCc1cccc(-c2ccc3ncc(Nc4ccc(OCCN5CCCC5)cc4)n3n2)c1	0	?	100µM	0
CCc1ccccc1OCC(=O)c1ccc2c(c1)N(CC(=O)Nc1ccc(F)cc1)C(=O)CO2	0	32µM	40µM	0
COc1ccc2[nH]c(C(=O)N3CCC4(CC3)CC(O)CCO4)cc2c1 (stereo not drawn)	0	0	0	0
COc1ccc(Cn2c(=O)c(C(=O)N3CCN(C(=O)c4ccc(F)cc4)CC3)nc3cccnc32)cc1	-	?	0	-
O=C(N[C@H]1[C@H](O)[C@H](O)C[C@@H]1c1ccc(C(F)(F)F)nc1)c1nc2ccccc2s1	0	0	0	45µM
COc1ccccc1N1CCCc2ncc(C(=O)NCCOc3ccccc3)cc21	0	89µM	100µM	0
SMILES	NPR1 antag	NIH3T3 tox	HEK cytotox	Luciferase inh
O=C(c1ccc(Cl)nc1)N1CCC(C(=O)N2CCC(c3nc4ncccc4[nH]3)C2)CC1 (stereo not drawn)	-	0	0	-
O=C(Nc1cccc(Cl)c1)c1ccnc(-c2nnc3ccc(N4CCOCC4)nn23)c1	0	?	?	0
Cc1cc(-c2cc3c(cn2)CN(Cc2cccc(F)c2)CCN3)ccn1	0	?	71µM	16µM
O=C(NCc1ccc(F)cc1)C1CCN(C(=O)c2ncn3c2COC(c2ccc(Cl)cc2)C3)CC1 (stereo not drawn)	0	0	0	?
O=C(NC1CCN(Cc2cccc(-c3ccc(F)cc3F)c2)CC1)c1ccncc1	-	?	32µM	-
O=C(CC(c1cccc([N+](=O)[O-])c1)c1c[nH]c2ccccc12)NCCc1ccccc1 (stereo not drawn)	?	25.1µM	31.6µM	0

Source: PubChem
